Measurements as given in PubChem BioAssay (NCI).
The panel holds about 79,000 compounds, 15% with a hit somewhere; the sample as a whole holds those more often. Calls of active or inactive are those of the source. Rule as the data show it: active = growth inhibition above about 70%; inactive = the rest.

How the values were obtained:
[1] = NCI Yeast Anticancer Drug Screen. Data for the rad50 strain (AID 155);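 also: 0% = growth of vehicle-only cultures of the same strain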; settings: S. cerevisiae rad50 strain growth inhibition, hits give high values
How it was run: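 Inhibition values express reduced yeast growth in compound-treated cultures relative to vehicle-treated controls.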

[2] = NCI Yeast Anticancer Drug Screen. Data for the mec2-1 strain (AID 157); settings: S. cerevisiae mec2-1 strain, hits give high values
How it was run: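 Growth inhibition is read against vehicle-treated controls after compound exposure of the mec2-1 yeast strain, which is defective in DNA damage repair or cell cycle control.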

[3] = NCI Yeast Anticancer Drug Screen. Data for the sgs1 mgt1 strain (AID 161);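 also: 0% = growth of cultures given vehicle only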; settings: S. cerevisiae sgs1 mgt1 strain, hits give high values
How it was run: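 Growth of a repair-deficient yeast mutant was monitored after compound treatment and expressed as inhibition relative to vehicle-treated cultures.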

[4] = NCI Yeast Anticancer Drug Screen. Data for the cln2 rad14 strain (AID 165);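 also: 0% = growth equal to vehicle treated cultures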; settings: S. cerevisiae cln2 rad14 strain, hits give high values
How it was run: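 Growth inhibition, relative to vehicle-treated controls, is the read-out. The test organism is a yeast strain with defined genetic alterations, cln2 rad14.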

[5] = NCI Yeast Anticancer Drug Screen. Data for the mlh1 rad18 strain (AID 175); settings: S. cerevisiae mlh1 rad18 strain growth inhibition, hits give high values
How it was run: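 Cells of a genetically altered yeast strain, deficient in DNA damage repair, were treated with compound. Their growth was then compared with that of vehicle-treated cultures to give inhibition.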

[6] = NCI Yeast Anticancer Drug Screen. Data for the bub3 strain (AID 167); settings: S. cerevisiae bub3 mutant strain, hits give high values
How it was run: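 Steps: expose the mutant yeast strain to compound; grow alongside vehicle-treated cultures; measure growth; express inhibition against the vehicle cultures.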

[7] = at 5.0 µM (retest, dose inferred, filed as 0.5)
[8] = at 50.0 µM (retest, dose inferred, filed as 5.0)

Measured: growth inhibition

CC(=O)Nc1nnc(-c2coc3ccccc3c2=O)s1
inactive: [1]; [7] 7% | [1]; [8] 0% | [1]; at 50.0 µM 50.9% | [2]; [7] 4% | [2]; [8] 3% | [2]; at 50.0 µM 6.25% | [3]; [7] 1% | [3]; [8] -3% | [3]; at 50.0 µM 20.4% | [4]; [7] 9% | [4]; [8] 1% | [4]; at 50.0 µM 10.7% | [5]; [7] 2% | [5]; [8] -4% | [5]; at 50.0 µM 12.1%

CN(C(=O)c1cccs1)C(=S)N1CCN(c2ccccc2)CC1
inactive: [1]; [7] -26% | [1]; [8] 66% | [2]; [7] 6% | [2]; [8] 68% | [2]; at 50.0 µM 67% | [3]; [7] -2% | [4]; [7] -8% | [4]; [8] 56% | [4]; at 50.0 µM 49.9% | [5]; [7] -18% | [5]; at 50.0 µM 67.2%
active: [1]; at 50.0 µM 79.8% | [3]; [8] 70% | [3]; at 50.0 µM 84.8% | [5]; [8] 90%

CCOC(=O)c1ccc(NC(=O)CCl)cc1
inactive: [1]; [7] 3% | [1]; at 50.0 µM 51.9% | [2]; [7] 8% | [2]; at 50.0 µM 38.7% | [3]; [7] 21% | [3]; at 50.0 µM 67.5% | [4]; [7] 8% | [4]; at 50.0 µM 28.7% | [5]; [7] 12% | [5]; at 50.0 µM 64.2%
active: [1]; [8] 99% | [2]; [8] 98% | [3]; [8] 98% | [4]; [8] 91% | [5]; [8] 99%

OCC(CCc1c[nH]c2ccccc12)c1c[nH]c2ccccc12 (stereo unspecified)
inactive: [1]; [7] 27% | [2]; [7] 5% | [3]; [7] 20% | [3]; at 50.0 µM 62% | [4]; [7] 5% | [6]; [7] 21% | [5]; [7] 11%
active: [1]; [8] 99% | [1]; at 50.0 µM 99.4% | [2]; [8] 99% | [2]; at 50.0 µM 99.3% | [3]; [8] 100% | [4]; [8] 99% | [4]; at 50.0 µM 99.5% | [6]; [8] 100% | [6]; at 50.0 µM 99.3% | [5]; [8] 98% | [5]; at 50.0 µM 99.3%

COc1ccc2c(c1)CCC1C2CCC2(C)C(=O)C(SC3=NC=NC4=NC=NC43)CC12 (stereo unspecified)
inactive: [1]; [7] 24% | [2]; [7] 25% | [3]; [7] 49% | [4]; [7] -3% | [6]; [7] 19% | [5]; [7] 20%
active: [1]; [8] 97% | [1]; at 50.0 µM 97% | [2]; [8] 99% | [2]; at 50.0 µM 92.7% | [3]; [8] 99% | [3]; at 50.0 µM 96.7% | [4]; [8] 98% | [4]; at 50.0 µM 91.8% | [6]; [8] 97% | [6]; at 50.0 µM 92.2% | [5]; [8] 98% | [5]; at 50.0 µM 96.2%

Clc1ccc2c(Cl)c3c(nc2c1)CCCC3
inactive: [1]; [7] -1% | [2]; [7] 2% | [3]; [7] 2% | [3]; at 50.0 µM 48.1% | [4]; [7] 0% | [5]; [7] -5%
active: [1]; [8] 98% | [1]; at 50.0 µM 99% | [2]; [8] 99% | [2]; at 50.0 µM 99.5% | [3]; [8] 99% | [4]; [8] 99% | [4]; at 50.0 µM 99.3% | [5]; [8] 94% | [5]; at 50.0 µM 99.2%

O=C1O/C(=C(/Cl)c2c3ccccc3cc3ccccc23)c2ccccc21
active: [1]; [8] 95% | [1]; at 50.0 µM 81.1% | [2]; [8] 92% | [2]; at 50.0 µM 80.2% | [3]; [8] 96% | [3]; at 50.0 µM 82.3% | [6]; [8] 95% | [6]; at 50.0 µM 84.5% | [5]; [8] 95% | [5]; at 50.0 µM 82.2%
inactive: [1]; [7] -22% | [2]; [7] -13% | [3]; [7] -15% | [6]; [7] -25% | [5]; [7] 27%

OC(c1ccccc1)(c1ccccc1)c1ccc[cH-]1.OC(c1ccccc1)(c1ccccc1)c1ccc[cH-]1.[Fe+2]
inactive: [1]; [7] 3% | [1]; [8] -5% | [1]; at 50.0 µM -0.6% | [2]; [7] 3% | [2]; [8] -1% | [2]; at 50.0 µM 9.45% | [3]; [7] 3% | [3]; [8] -16% | [3]; at 50.0 µM -2.3% | [4]; [7] 4% | [4]; [8] -15% | [4]; at 50.0 µM -13.6% | [5]; [7] 1% | [5]; [8] -3% | [5]; at 50.0 µM 35.4%

COC1/C=C\OC2(C)Oc3c(C)c(O)c4c(c3C2=O)C2=NC(C)(C)N(c3ccccc3)C2=C(NC(=O)/C(C)=C\C=C\C(C)C(O)C(C)C(O)C(C)C(OC(C)=O)C1C)C4=O (stereo unspecified)
inactive: [1]; [7] -2% | [1]; at 50.0 µM 24.9% | [2]; [7] -2% | [2]; at 50.0 µM 53.5% | [3]; [7] -2% | [4]; [7] 2% | [4]; at 50.0 µM 39.9% | [5]; [7] -2% | [5]; at 50.0 µM 51.9%
active: [1]; [8] 78% | [2]; [8] 95% | [3]; [8] 85% | [3]; at 50.0 µM 72.8% | [4]; [8] 91% | [5]; [8] 86%

COc1ccc2cc(CNCCCCCCCCNCc3ccc4cc(OC)ccc4c3)ccc2c1
inactive: [1]; [7] 22% | [2]; [7] 6% | [3]; [7] 19% | [4]; [7] 9% | [5]; [7] 31%
active: [1]; [8] 99% | [1]; at 50.0 µM 97.7% | [2]; [8] 100% | [2]; at 50.0 µM 97.2% | [3]; [8] 99% | [3]; at 50.0 µM 95.1% | [4]; [8] 99% | [4]; at 50.0 µM 94.5% | [5]; [8] 99% | [5]; at 50.0 µM 97.2%
